HIF-2a inh: blocks HIF-2a reporter activity | 786-0 RCC cells HIF-2a reporter, luciferase luminescence, overnight | inhibition, % at 18.8 µM | actives 0.72% (n = 360,000);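 active means inhibition of the luminescence signal of 40% or more relative to plate controls, in a single-dose primary screen at 18.75 µM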
KKLEB cytotox: reduces viability of KKLEB cystic fibrosis airway cells. actives 0.36% (n = 360,000). KKLEB CF airway cells viability, ATPlite luminescence, overnight; hits give low values; cells stimulated with P. aeruginosa culture filtrate. activity change (cytotoxicity), % at 5 µM;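 active means corrected activity change at or below -50% at 5 µM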
Peg3 promoter: reduces Peg3 promoter-driven luciferase expression in HeLa; inhibition, % at 20 µM; AID 588405; actives 1.7% (n = 360,000); HeLa PEG-Prom luciferase reporter, luminescence, overnight;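 active means inhibition of at least 50% at 20 µM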
CF NFkB inh: blocks PAF-induced NF-kB reporter in cystic fibrosis cells; KKLEB NF-kB-GFP reporter, GFP fluorescence overnight; inhibition, % at 5 µM; actives 0.86% (n = 360,000); AID 588850;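 active means at least 50% inhibition at 5 µM, scaled per plate between neutral and stimulator controls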;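 further: PAF is a Pseudomonas aeruginosa culture filtrate used as stimulus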
TWEAK Fn14 block: TWEAK-Fn14 signaling inhibition. inhibition, % at 10 µM. TWEAK-stimulated Fn14 reporter cells, luciferase luminescence, 8 h. actives 2% (n = 360,000); in the data active means inhibition above about 50%
TROY NFkB inh: inhibitors of TROY-dependent NF-kB signaling. actives 0.98% (n = 360,000). Q293 LMP1-TROYcd NF-kB luciferase reporter, 4 h. inhibition, % at 10 µM;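 active means compounds whose plate-normalised and pattern-corrected inhibition of the luciferase reporter signal at the single screening dose is 50% or more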
Of the large screens only hits and unclear results are named; the others gave an inactive call. An excerpt weighted towards active compounds, which were near 4% of everything screened.

CS(=O)(=O)N1CCCCC1c1cc(C(=O)NCc2ccc(Cl)c(Cl)c2)no1 (centres undefined)	none
Cc1ccc(SC2=C(Sc3ccc(C)cc3)C(=O)c3ccccc3C2=O)cc1	TROY NFkB inh 59.6
Cc1ncoc1C(=O)Nc1ccc2c(c1)OCCO2	TWEAK Fn14 block 73.3
O=C(COc1ccc(/C=N/NC(=O)c2cc3ccccc3o2)cc1Cl)Nc1ccccc1	KKLEB cytotox -92.7, Peg3 promoter 107.7, CF NFkB inh 89.8
CCC1Oc2ccc(C)cc2N(CC(=O)N(Cc2cccnc2)Cc2cccc(F)c2)C1=O (centres undefined)	none
CC(=O)Nc1ccc(S(=O)(=O)NC(C)C(=O)NCC(c2ccco2)N2CCCCC2)cc1 (centres undefined)	none
COc1ccc(C)cc1NC(=O)c1cccc(-c2ccc(OC(C)=O)cc2)c1	none
CC(=O)c1c(C)[nH]c(C(=O)O)c1C	none
Cc1ccc(C)c(-c2cc(C(=O)Nc3sc(C)c(C)c3C(N)=O)c3ccccc3n2)c1	TWEAK Fn14 block 66.3, TROY NFkB inh 72.0
CCOc1ccc2nc(SCCNS(=O)(=O)c3ccccc3)sc2c1	TWEAK Fn14 block 55
O=C(OCc1nnc(-c2ccc(Cl)cc2)o1)c1ccc(O)cc1	none
CCn1nc(C)c(CN2CCC(C(=O)Nc3cccc(-c4cccc(Cl)c4)c3)CC2)c1C	Peg3 promoter 68
Cc1c(NS(=O)(=O)c2cccc(C(=O)OCC(=O)c3ccc(Cl)cc3)c2)c(=O)n(-c2ccccc2)n1C	none
Cc1nc(Nc2nc3ccccc3o2)nc2c1CCC2	TWEAK Fn14 block 91.0
CCOc1ccccc1-n1c(SCC(=O)Nc2ccccc2C(=O)O)nc2ccccc2c1=O	TWEAK Fn14 block 92.3, TROY NFkB inh 77.9
CC(C)C[C@H](N)c1nnc(S(=O)(=O)Cc2ccc(F)cc2)o1	Peg3 promoter 114.3, CF NFkB inh 89.9 (no result: TROY NFkB inh)
COc1ccc2nc(C)cc(SCC(=O)N/N=C/c3cccc4ccccc34)c2c1	Peg3 promoter 60.1
c1ccc2c(NCCc3c[nH]c4ccccc34)c3ccccc3nc2c1	HIF-2a inh 44.4, Peg3 promoter 99.1
Cc1ccc(CNC(=O)Cn2ccc3cc(S(=O)(=O)N4CCCC4)ccc32)o1	none
CCC1(c2ccc(F)cc2)NC(=O)N(CC(=O)N(C)C2CCS(=O)(=O)C2)C1=O (centres undefined)	none
S=C(NCCSCc1ccc(Cl)cc1Cl)Nc1ccccc1	none
CCOC(=O)c1c(-c2ccccc2)nnn1-c1nc(OCC)nc(N2CCCCC2)n1	Peg3 promoter 52.7, TWEAK Fn14 block 52.5
O=C(Nc1cccc(O)c1)c1noc2c1CCc1ccccc1-2	TWEAK Fn14 block 71.8
CC(=O)c1cccc(OCCN2C(=O)NC(C)(C)C2=O)c1	TROY NFkB inh 58.4
COc1ccc(C(=O)/C=C/c2ccc(N3CCCCC3)c([N+](=O)[O-])c2)c(OC)c1	HIF-2a inh 40.6
Cc1nn(-c2ccccc2)c(C)c1NC(=O)COc1ccc(C#N)cc1	none
CC(C)c1onc(C(=O)N2CCN(C(c3ccccc3)c3ccccc3)CC2)c1[N+](=O)[O-]	CF NFkB inh 50.5
Cc1ccc(S(=O)(=O)N2C3CCCCC3O[C@H]2CC(=O)c2cccc3ccccc23)cc1 (some centres undefined)	none (no result: KKLEB cytotox, Peg3 promoter, CF NFkB inh, TWEAK Fn14 block, TROY NFkB inh)
Cc1ccnc2nc(C(=O)Nc3nc4ccccc4s3)nn12	TWEAK Fn14 block 67
CN1C(=O)[C@H]2[C@@H](c3ccccc3)N[C@]3(CCCN(Cc4ccc(F)cc4)C3=O)[C@H]2C1=O	none
Cc1ccccc1-c1cnc(C(O)c2c(C)ccc3ccccc23)[nH]1 (centres undefined)	none
CC1=CC(C)(C)N=C(Nc2nc(C)c3cc(C)cc(C)c3n2)N1	Peg3 promoter 61
Cc1ccc(C(=O)NCCN(C)C)c(C)c1	none
N/C(=N\OC(=O)/C=C/c1ccccc1Cl)c1cccnc1	none
O=C1O[C@@H](c2ccccc2)C[C@@H](O)[C@H](O)CCCc2ccccc21	none (no result: KKLEB cytotox, Peg3 promoter, CF NFkB inh)
COC(=O)c1cc(=O)n(CCc2ccc(OC)cc2)c(=Nc2ccc(F)c(Cl)c2)s1	Peg3 promoter 82.5
CCOC(=O)C1=C(C)NC(=O)NC1c1ccc(OCC(N)=O)cc1 (centres undefined)	TWEAK Fn14 block 79.3 (no result: TROY NFkB inh)

Source: PubChem BioAssay
